# In PubChem BioAssay (NCATS):
# Results filed as inconclusive are left out. Entries that show only a call come without a potency. Active and inactive are the calls of the source. The call rests on the fitted dose curve; in most records, active means well fitted inhibition curve with a large enough effect; inconclusive means small, poorly fitted or top-dose-only effect; inactive means flat fitted curve, though single readings scatter.
# How the values were obtained:
# Test in all cases: qHTS profiling for inhibitors of Plasmodium falciparum proliferation (AID 504749); further: nearly all actives have a fitted effect of over 60% in size
# Conditions in all cases: P. falciparum in erythrocytes, SYBR Green DNA, 72 h; series mostly up to 28.7 µM
# CP291 = tested on: CP291
# Procedure, shortened: (§1)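 Readout was DNA-dye fluorescence from lysed cultures, ex 485/em 535 nm. Parasitized red cells had grown 72 h with compound; data scaled between 0.29 uM artemisinin and DMSO wells and corrected using vehicle-only plates.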
# CP297 = tested on: CP297
# Procedure, shortened: as §1
# CP305 = tested on: CP305
# Procedure, shortened: as §1
# CP315 = tested on: CP315
# Procedure, shortened: as §1
# CP325 = tested on: CP325
# Procedure, shortened: as §1
# CP329 = tested on: CP329
# Procedure, shortened: as §1
# CP335 = tested on: CP335
# Procedure, shortened: as §1
# DFO2036 = tested on: DFO2036
# Procedure, shortened: as §1
# DIV14 = tested on: DIV14
# Procedure, shortened: as §1
# DIV17 = tested on: DIV17
# Procedure, shortened: as §1
# DIV30 = tested on: DIV30
# Procedure, shortened: as §1
# Dd2 = tested on: Dd2
# Procedure, shortened: as §1
# ECU = tested on: ECU
# Procedure, shortened: as §1
# FAB9 = tested on: FAB9
# Procedure, shortened: as §1
# GB4 = tested on: GB4
# Procedure, shortened: as §1
# HB3 = tested on: HB3
# Procedure, shortened: as §1
# ICS = tested on: ICS
# Procedure, shortened: as §1
# JCK = tested on: JCK
# Procedure, shortened: as §1
# N140 = tested on: N140
# Procedure, shortened: as §1
# P93_24 = tested on: P93_24
# Procedure, shortened: as §1
# Potency means the concentration at half of the fitted maximal effect.
SMILES,Potency (CP291),Potency (CP297),Potency (CP305),Potency (CP315),Potency (CP325),Potency (CP329),Potency (CP335),Potency (DFO2036),Potency (DIV14),Potency (DIV17),Potency (DIV30),Potency (Dd2),Potency (ECU),Potency (FAB9),Potency (GB4),Potency (HB3),Potency (ICS),Potency (JCK),Potency (N140),Potency (P93_24)
O=C(O)[C@@H]1CSCN1,inactive,inactive,inactive,inactive,inactive,inactive,inactive,inactive,inactive,inactive,inactive,inactive,inactive,inactive,inactive,inactive,inactive,inactive,inactive,inactive
O=C1OC(OC(=O)c2cccnc2Nc2cccc(C(F)(F)F)c2)c2ccccc21 (stereo not given),inactive,inactive,inactive,inactive,inactive,inactive,inactive,inactive,inactive,inactive,inactive,inactive,inactive,inactive,inactive,inactive,inactive,inactive,inactive,inactive
Oc1cccc(O)c1,inactive,inactive,inactive,inactive,inactive,inactive,inactive,inactive,inactive,inactive,inactive,inactive,inactive,inactive,inactive,inactive,inactive,inactive,inactive,inactive
Cc1ncc(COP(=O)(O)O)c(C=O)c1O,inactive,inactive,inactive,inactive,inactive,inactive,inactive,inactive,inactive,inactive,inactive,inactive,inactive,inactive,inactive,inactive,inactive,inactive,inactive,inactive
CC(C)(C)C(=O)NCCCC(=O)O,12 µM (active),inactive,inactive,inactive,inactive,inactive,inactive,inactive,inactive,inactive,inactive,inactive,inactive,inactive,inactive,inactive,inactive,inactive,inactive,inactive
COc1cc2[nH]c(=O)[nH]c(=O)c2cc1OC,inactive,inactive,inactive,inactive,inactive,inactive,inactive,inactive,inactive,inactive,inactive,inactive,inactive,inactive,inactive,inactive,inactive,inactive,inactive,inactive
CCCCOc1cc(C(=O)OCCN(CC)CC)ccc1N,inactive,inactive,inactive,inactive,inactive,inactive,inactive,inactive,inactive,inactive,inactive,inactive,inactive,inactive,inactive,inactive,inactive,inactive,inactive,inactive
CCCCCCCCCCCCCCCC(=O)NCCO,inactive,inactive,inactive,inactive,inactive,inactive,inactive,inactive,inactive,inactive,inactive,inactive,inactive,inactive,inactive,inactive,inactive,inactive,inactive,inactive
CCCCc1ncc(/C=C(\Cc2cccs2)C(=O)O)n1Cc1ccc(C(=O)O)cc1,inactive,inactive,inactive,inactive,inactive,inactive,inactive,inactive,inactive,inactive,inactive,inactive,inactive,inactive,inactive,inactive,inactive,inactive,inactive,inactive
Cc1cc(CC(=O)O)n(C)c1C(=O)c1ccc(Cl)cc1,inactive,inactive,inactive,inactive,inactive,inactive,inactive,inactive,inactive,inactive,inactive,inactive,inactive,inactive,inactive,inactive,inactive,inactive,inactive,inactive
COc1ccccc1O,inactive,inactive,inactive,inactive,inactive,inactive,inactive,inactive,inactive,inactive,inactive,inactive,inactive,inactive,inactive,inactive,inactive,inactive,inactive,inactive
CC(C)(C)NCC(O)COc1ccc(NC(=O)NC2CCCCC2)cc1 (stereo not given),inactive,inactive,inactive,inactive,inactive,inactive,inactive,inactive,inactive,inactive,inactive,inactive,inactive,inactive,inactive,inactive,inactive,inactive,inactive,inactive
CCCCN(CCCC)CCCOC(=O)c1ccc(N)cc1,inactive,inactive,inactive,inactive,inactive,inactive,inactive,inactive,inactive,inactive,inactive,inactive,inactive,inactive,inactive,inactive,inactive,inactive,inactive,inactive
Nc1ccc(S(=O)(=O)NC(=O)c2ccccc2)cc1,inactive,inactive,inactive,inactive,inactive,inactive,inactive,inactive,inactive,inactive,inactive,inactive,inactive,inactive,inactive,inactive,inactive,inactive,inactive,inactive
OCC(O)CN1CCN(c2ccccc2)CC1 (stereo not given),inactive,inactive,inactive,inactive,inactive,inactive,inactive,inactive,inactive,inactive,inactive,inactive,inactive,inactive,inactive,inactive,inactive,inactive,inactive,inactive
CC[C@@]1(c2ccccc2)NC(=O)N(C)C1=O,inactive,inactive,inactive,inactive,inactive,inactive,inactive,inactive,inactive,inactive,inactive,inactive,inactive,inactive,inactive,inactive,inactive,inactive,inactive,inactive
COc1cc(C(=O)N2CCOCC2)cc(OC)c1OC,inactive,inactive,inactive,inactive,inactive,inactive,inactive,inactive,inactive,inactive,inactive,inactive,inactive,inactive,inactive,inactive,inactive,inactive,inactive,inactive
O=C1NC(=O)[C@@]2(CCOc3ccc(F)cc32)N1,inactive,inactive,inactive,inactive,inactive,inactive,inactive,inactive,inactive,inactive,inactive,inactive,inactive,inactive,inactive,inactive,inactive,inactive,inactive,inactive
O=S(=O)(O)NC1CCCCC1,inactive,inactive,inactive,inactive,inactive,inactive,inactive,inactive,inactive,inactive,inactive,inactive,inactive,inactive,inactive,inactive,inactive,inactive,inactive,inactive
CC(=O)Oc1ccc(C2(c3ccc(OC(C)=O)cc3)C(=O)Nc3ccccc32)cc1,inactive,inactive,inactive,inactive,inactive,inactive,inactive,inactive,inactive,inactive,inactive,inactive,inactive,inactive,inactive,inactive,inactive,inactive,inactive,inactive
CCCOC(=O)c1ccccc1,inactive,inactive,inactive,inactive,inactive,inactive,inactive,inactive,inactive,inactive,inactive,inactive,inactive,inactive,inactive,inactive,inactive,inactive,inactive,inactive
Nc1ccc(S(=O)(=O)Nc2ccccc2)cc1,inactive,inactive,inactive,inactive,inactive,inactive,inactive,inactive,inactive,inactive,inactive,inactive,inactive,inactive,inactive,inactive,inactive,inactive,inactive,inactive
Nc1nc2c(ncn2CCC(CO)CO)c(=O)[nH]1,inactive,inactive,inactive,inactive,inactive,inactive,inactive,inactive,inactive,inactive,inactive,inactive,inactive,inactive,inactive,inactive,inactive,inactive,inactive,inactive
O=Cc1ccccc1C=O,inactive,inactive,inactive,inactive,inactive,inactive,inactive,inactive,inactive,inactive,inactive,inactive,inactive,inactive,inactive,inactive,inactive,inactive,inactive,inactive
O=c1cc[nH]c(=O)[nH]1,inactive,inactive,inactive,inactive,inactive,inactive,inactive,inactive,inactive,inactive,inactive,inactive,inactive,inactive,inactive,inactive,inactive,inactive,inactive,inactive
O=c1cc(CO)occ1O,inactive,inactive,inactive,inactive,inactive,inactive,inactive,inactive,inactive,inactive,inactive,inactive,inactive,inactive,inactive,inactive,inactive,inactive,inactive,inactive
CC(=O)NC(Cc1ccccc1)C(=O)O (stereo not given),inactive,inactive,inactive,inactive,inactive,inactive,inactive,inactive,inactive,inactive,inactive,inactive,inactive,inactive,inactive,inactive,inactive,inactive,inactive,inactive
NS(=O)(=O)c1cc2c(cc1Cl)NC(CSCc1ccccc1)=NS2(=O)=O,inactive,inactive,inactive,inactive,inactive,inactive,inactive,inactive,inactive,inactive,inactive,inactive,inactive,inactive,inactive,inactive,inactive,inactive,inactive,inactive
CC1(C)OC(=O)NC1=O,inactive,inactive,inactive,inactive,inactive,inactive,inactive,inactive,inactive,inactive,inactive,inactive,inactive,inactive,inactive,inactive,inactive,inactive,inactive,inactive
